BRCA1 expr up: activators of BRCA1 expression | MCF7-BRCA1-FFLuc reporter, luminescence, 48 h; response scale: scaled: vehicle 0%, 10 µM genistein 100% | Potency, µM (top dose mostly 46.1 µM), usual class: activators | 380,000 compounds, 1.1% hits | AID 624202; note: nearly all actives have a fitted effect of over 80% in size
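MCF7-BRCA1-FFLuc, 2000 cells/well; 2 h attach, 37 °C/5% CO2; compound 48 h; luciferase substrate 15 min; luminescence end-point. Norm. to genistein 10 microM max activation and DMSO; concentration-response curves fitted.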
IL2 activator: activates IL-2 in a cell-based reporter assay; IL-2 activation reporter assay, cell-based qHTS; stimulated with anti-CD3/CD4/CD28 beads; in transgenic mouse T cells; activation, % (series mostly up to about 46 µM); 360,000 compounds, 0.065% hits; in the data active = activation above about 50%; inconclusive = mostly about 30% to 49%
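Using fluorescent plate cytometry, EGFP and DsRed are detected in transgenic mouse T cells stimulated 18 h at 37 degrees C with antibody-coated beads after 60 min compound pretreatment.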
p53 reactivator: mutant p53 re-activation in reporter cells | H1299 p53-A138V BP100-luciferase reporter, luminescence, 24 h | Potency, µM (top dose mostly 92.2 µM), hits mostly activators | 320,000 compounds, 0.063% hits; note: nearly all actives have a fitted effect of over 45% in size
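H1299 (p53-null), stable ts p53-A138V + BP100-Luc; 1000 cells/well, Opti-MEM/10% FBS; cpd 4 pt, 1:5; 24 h, 37 deg C, 5% CO2; detection reagent 10 min RT; luminescence.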
A549 tox: kills or reduces viability of A549 cells in Nrf2 counter-screen | Potency, µM (highest dose often 46 µM), usual class: inhibitors | A549 ARE-Fluc cells, CellTiter-Fluor viability, 18-24 h | 390,000 compounds, 0.16% hits
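A549 ARE_Fluc cells in 5% FBS OPTI-MEM were exposed to compounds in concentration-response for 18-24 h at 37 deg C. Viability was read by CellTiter-Fluor fluorescence (Ex 405/Em 525) after 30 min, before the luciferase read.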
Nrf2 activator: activators of Nrf2 (ARE) signaling; Potency, µM (doses to about 46.1 µM), hits mostly activators; 410,000 compounds, 0.31% hits; AREc32 ARE-luciferase reporter (MCF7-derived line), luminescence, 24 h; note: nearly all actives have a fitted effect of over 65% in size
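Each well held 1000 AREc32 cells, which were incubated with compound for 24 hr at 37 deg C after overnight attachment, and ARE reporter activity was quantified by firefly luciferase luminescence.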
Nrf2 inh: Nrf2 pathway inhibition | A549 ARE-Fluc reporter, luciferase luminescence, 18-24 h | Potency, µM (doses to about 46 µM), most hits filed as inhibitors | 360,000 compounds, 2.1% hits; note: nearly all actives have a fitted effect of over 60% in size
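Nrf2 activity is the BugLite luminescence, read 15 min after reagent at room temperature, following CellTiter-Fluor cytotoxicity readout (30 min, 37C). Compound titrations were applied for 18-24 h to 5000 A549 ARE_Fluc cells/well in 5% FBS OPTI-MEM.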
Of the large screens only hits and unclear results are named; the others gave an inactive call. Compounds with a hit are over-represented: about 3.2% of the library has one in this group of screens. Unless noted, calls come from the whole dose curve; as a rule, active = well fitted curve in the direction sought with a large enough effect; inconclusive = small, poorly fitted or top-dose-only effect, or another doubt; inactive = no such curve, though single readings can be large; an effect the other way counts as inactive or inconclusive.

COc1ccc(C(=O)Nc2cccc(-c3nnc(-c4ccco4)o3)c2)cc1	A549 tox inconclusive, Nrf2 inh inconclusive
O=C(c1ccc(CSc2nc3ccncc3[nH]2)cc1)N1CCCCCC1	p53 reactivator inconclusive
Cc1ccn2c(=O)cc(CSc3nnc(C)s3)nc2c1	none (no result: BRCA1 expr up, IL2 activator, p53 reactivator, Nrf2 inh)
CCc1cccc(NCc2ccccc2-c2nnc(-c3ccccc3Cl)o2)c1	Nrf2 inh inconclusive (no result: BRCA1 expr up, IL2 activator, p53 reactivator)
COc1ccc(S(=O)(=O)N2CCCCCC2)cc1C(=O)N(C)CC(=O)Nc1ccc(F)cc1	none
CCOC(=O)c1c(C)nc2sc3c(=O)n(-c4ccc(C)cc4)cnc3c2c1-c1ccc(OC)cc1	none
CCCCN(Cc1ccccc1)S(=O)(=O)c1ccc2c(c1)CCN2C(=O)C1CCC1	none (no result: IL2 activator, p53 reactivator)
CC(C)c1ccc(CNc2nc(-c3ccco3)nn2S(=O)(=O)c2ccc(F)cc2)cc1	none (no result: BRCA1 expr up, IL2 activator, p53 reactivator)
C=CC[C@@H](Cc1ccc(F)cc1)C(=O)OC[C@H]1CCCN1C(=O)[C@@H](CC=C)CC(=O)N[C@H](CO)Cc1ccccc1	A549 tox inconclusive, Nrf2 inh 18µM
Cc1cc(C)nc(NS(=O)(=O)c2ccc(NC(=O)c3cc4c(=O)n5cccc(C)c5nc4n3C)cc2)n1	Nrf2 inh 23µM
COc1ccc(C2(CNC(=O)C(=O)Nc3ccccc3C)CCCC2)cc1OC	none (no result: BRCA1 expr up, IL2 activator, p53 reactivator)
CC(C)(C)NC(=O)NC(=O)CN1CCN(c2ccc(O)cc2)CC1	Nrf2 inh 21µM
COc1cc(/C=C2\CC(C(C)(C)C)C/C(=C\c3cc(OC)c(OC)c(OC)c3)C2=O)cc(OC)c1OC (stereo unspecified)	A549 tox 8.2µM, Nrf2 activator inconclusive, Nrf2 inh 5.8µM
COc1ccc(/C=C2/CCc3ccccc3C2=O)cc1OC	p53 reactivator inconclusive, Nrf2 activator inconclusive, Nrf2 inh 23.1µM
CCOc1ccc(N(CC)S(=O)(=O)N2CCCC(C(=O)Nc3ccc(OC)c(OC)c3)C2)cc1 (stereo unspecified)	Nrf2 inh 20.6µM (no result: BRCA1 expr up, IL2 activator, p53 reactivator)
OCc1cn(-c2ccccc2)nc1-c1cc2ccccc2o1	BRCA1 expr up 2.5µM, Nrf2 inh inconclusive
CCn1cc2nc(SCc3cccc(C(F)(F)F)c3)n(CCc3ccccc3)c(=O)c2n1	Nrf2 inh 15µM (no result: IL2 activator, p53 reactivator)
O=C(/C=C/c1ccc(-c2ccccc2[N+](=O)[O-])o1)c1ccco1	Nrf2 activator 10µM
CCCCNC(=O)c1ccc2nc(-c3cccs3)c(-c3cccs3)nc2c1	none (no result: IL2 activator, p53 reactivator, Nrf2 activator)
COc1cc(Cl)c(S(=O)(=O)N2CCN(c3c(C)cccc3C)CC2)cc1Cl	none (no result: IL2 activator, p53 reactivator)
CCOC(=O)c1ccccc1NC1c2ccccc2C(=O)N1C1CCN(C(=O)OCC)CC1 (stereo unspecified)	Nrf2 inh 16µM
CSc1ccc(NC(=O)Nc2cccn(Cc3ccccc3)c2=O)cc1	A549 tox inconclusive, Nrf2 inh 12µM
Cc1ccc2c(c1)N(C)/C(=C/c1cccc[n+]1CCO)S2	none
Clc1cccc(CON/C=N/c2ncnc3sccc23)c1	Nrf2 inh 16µM
Cc1ccc(C(=O)Nc2nc3nc(C)cc(=O)n3[nH]2)cc1	none (no result: BRCA1 expr up, IL2 activator, p53 reactivator)
Cn1c(=O)c2[nH]c(Cc3cccc(O)c3)nc2n(C)c1=O	none (no result: p53 reactivator)
Fc1ccc(COc2ccc(/C=N/n3cnnc3)cc2)cc1	BRCA1 expr up 15.8µM, p53 reactivator inconclusive
Cc1cccc(CC(C)NC(=O)c2cc(COc3ccc(C)c(C)c3)on2)n1 (stereo unspecified)	none
O=C(NCCCc1ccccc1)c1ccc([N+](=O)[O-])cc1Cl	BRCA1 expr up 10µM, p53 reactivator inconclusive, Nrf2 inh inconclusive
CC(=O)Nc1ccc(S(=O)(=O)NCCc2csc3nc(-c4cccc(C)c4)nn23)cc1	none (no result: BRCA1 expr up, IL2 activator, p53 reactivator, Nrf2 inh)
Cc1ccc(-n2c(O)c(C=NCc3ccccn3)c3ccccc3c2=O)cc1C	Nrf2 inh 10µM
COC(=O)/C=C1\OCc2cccc(C)c21	none (no result: BRCA1 expr up, p53 reactivator, A549 tox, Nrf2 activator, Nrf2 inh)
N#Cc1ccc(C#Cc2ccc3oc4ccccc4c(=O)c3c2)cc1	none
CCN(CC)c1ccc2nc3c4ccccc4c(=O)cc-3oc2c1	BRCA1 expr up 0.89µM, Nrf2 inh inconclusive (no result: p53 reactivator)
COc1ccccc1Cn1c(C2CC(=O)N(c3ccccc3OC)C2)nc2ccccc21 (stereo unspecified)	Nrf2 inh 10.3µM (no result: IL2 activator, p53 reactivator)
CCNC(=O)Nc1nc2ccccc2s1	BRCA1 expr up 3.2µM, Nrf2 inh inconclusive
CCCn1nc2cc(C(=O)NCCc3cccs3)ccc2c1OCC	BRCA1 expr up 11µM
Cc1c(P(=S)(c2ccccc2)c2ccccc2)c2ccccc2n1C(=O)Cc1ccccc1	none (no result: BRCA1 expr up, IL2 activator, p53 reactivator, Nrf2 activator)
C=CC[C@@H](Cc1ccc(F)cc1)C(=O)OC[C@H]1CCCN1C(=O)[C@H](CC=C)CC(=O)N[C@H](CO)Cc1ccccc1	A549 tox inconclusive, Nrf2 inh 23µM
CCOc1ccc2nc(NC(=O)CCn3cccc3)sc2c1	none
CCn1c(/C=C/c2c(C)n(CC)c3ccccc23)nc2ccccc2c1=O	none
COc1ccc2nc(SCC(O)c3cccc(Br)c3)[nH]c2c1 (stereo unspecified)	none (no result: BRCA1 expr up, IL2 activator, p53 reactivator)

Assay outcomes: PubChem BioAssay, National Center for Advancing Translational Sciences (NCATS)
